Assay results from PubChem BioAssay.
Where “and” joins values, the source holds several entries; their conditions need not be identical. Identical values can stand only once. Records with an inconclusive call do not appear. Calls of active or inactive are those of the source.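 How the source made its calls, unless noted: active means normalized viability below 100% at a tested concentration; inactive means the rest.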

Tests used:
[1] = viability loss in pontine glioma line – cell-based, SU-DIPG-XVII, MIPE5.0, CellTiter-Glo, qHTS, dose response (AID 1347060; cut-off not given, nearly all actives have AC50 up to about 26 µM;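 on AC50: cells exposed to compound for 48 hours before viability readout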); conditions: CellTiter-Glo ATP luminescence
[2] = viability loss in pontine glioma line – cell-based, SU-DIPG-XIII, MIPE4.0, CellTiter-Glo, qHTS, dose response (AID 1347061; cut-off not given, nearly all actives have AC50 up to about 37 µM;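 further: cells exposed to compound for 48 hours before readout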); conditions: CellTiter-Glo ATP luminescence
[3] = viability loss in pontine glioma line – cell-based, JHH-DIPG-1, MIPE4.0, CellTiter-Glo, qHTS, dose response (AID 1347062; cut-off not given, nearly all actives have AC50 up to about 27 µM;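 on AC50: cells exposed to compound for two days before readout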); conditions: JHH-DIPG-1 viability, CellTiter-Glo ATP luminescence
[4] = viability loss in pontine glioma line – cell-based, SU-DIPG-IV, MIPE4.0, CellTiter-Glo, qHTS, dose response (AID 1347063; cut-off not given, nearly all actives have AC50 up to about 30 µM;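 further: compound exposure lasted 48 hours before the viability readout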); conditions: CellTiter-Glo ATP luminescence
[5] = viability loss in pontine glioma line – cell-based, SU-DIPG-XIII, MIPE5.0, CellTiter-Glo, qHTS, dose response (AID 1347064; cut-off not given, nearly all actives have AC50 up to about 23 µM;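 on AC50: cells exposed to compound for 48 hours before the viability read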); conditions: CellTiter-Glo ATP luminescence
[6] = viability loss in pontine glioma line – cell-based, SU-DIPG-XXV, MIPE5.0, CellTiter-Glo, qHTS, dose response (AID 1347065; cut-off not given, nearly all actives have AC50 up to about 26 µM;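 further: cells exposed to compound for 48 hours before ATP readout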); conditions: CellTiter-Glo ATP luminescence
[7] = growth inhibition of DIPG cells – cell-based, MIPE4.0 library, CellTiter-Glo luminescence, qHTS (AID 1347066; cut-off not given, nearly all actives have AC50 up to about 30 µM;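 further: cells exposed to compound for 48 hours before readout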); conditions: SU-DIPG-VI viability, CellTiter-Glo ATP luminescence
[8] = JHH-DIPG-1 glioma cell viability, MIPE5.0 library, CellTiter-Glo luminescence, qHTS (AID 1347067; cut-off not given, nearly all actives have AC50 up to about 26 µM;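 further: cells exposed to compound for 48 hours before readout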); conditions: JHH-DIPG-1 glioma viability, CellTiter-Glo ATP luminescence
[9] = viability loss with induced miR-34 in A549 – imaging, A549 dox-inducible miR-34, nuclei and caspase counts, primary screen (AID 1347080;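 active means compounds whose cell count with miR-34 switched on is under 0.7 times the count with it off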); conditions: A549 miR-34 inducible, Hoechst nuclei count, 48 h
[10] = compounds altering HSF1 focus formation in cells – imaging, Selleck Cancer Library (AID 1347162; in the data active means plate-normalised HSF1 focus index below about 0.46); conditions: human cells, HSF1 nuclear foci imaging, at 10 µM; SSMD: measured here: HSF1 foci SSMD mean; cell count: measured here: cell number; plate-normalised HSF1 focus index: stronger effect = lower value
[11] = MELAS cybrid and Rieske KO viability enhancers – cell-based, MELAS cybrids, Rieske KO mouse fibroblasts, CellTiter-Glo, primary screen (AID 1508586;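 active means mean z-score across replicates of 1.96 or higher in either the MELAS or the Rieske mutant cell line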;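 further: z relative to plate mean and SD of compound and empty wells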); conditions: low glucose
[12] = drug combination growth inhibition, ovarian cancer – cell-based, oncology-focused library, rucaparib conditional, profiling panel (AID 1508598); conditions: patient-derived ovarian cancer cells, CellTiter-Glo viability, 144 h, stronger effect = lower value
[13] = growth inhibition of DIPG cells – cell-based, MIPE5.0 library, qHTS (AID 1347068; cut-off not given, nearly all actives have IC50 up to about 30 µM;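 further: cells exposed to compound for 48 hours before viability readout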); conditions: SU-DIPG-XXV viability
[14] = stronger effect = lower value, cell number ratio, induced over uninduced
[15] = measured here: relative caspase fold change +Dox/-Dox
[16] = measured here: total cells with miR-34 induction, stronger effect = lower value
[17] = measured here: total cells without miR-34 induction
[18] = MELAS cybrid survival, CellTiter-Glo 48 h, stronger effect = higher value
[19] = Rieske KO mouse fibroblast survival, CellTiter-Glo 72 h
[20] = at 0.000305 µM, OCI-C5x cells, with rucaparib 10 µM, 100% = cells with rucaparib alone
[21] = at 0.000305 µM, OCI-C5x cells, without rucaparib
[22] = at 0.000305 µM, OCI-P5x cells, with rucaparib 20 µM, 100% = cells with rucaparib alone
[23] = at 0.000305 µM, OCI-P5x cells, without rucaparib
[24] = at 0.00122 µM, OCI-C5x cells, with rucaparib 10 µM, 100% = cells with rucaparib alone
[25] = at 0.00122 µM, OCI-C5x cells, without rucaparib
[26] = at 0.00122 µM, OCI-P5x cells, with rucaparib 20 µM, 100% = cells with rucaparib alone
[27] = at 0.00122 µM, OCI-P5x cells, without rucaparib
[28] = at 0.00488 µM, OCI-C5x cells, with rucaparib 10 µM, 100% = cells with rucaparib alone
[29] = at 0.00488 µM, OCI-C5x cells, without rucaparib
[30] = at 0.00488 µM, OCI-P5x cells, with rucaparib 20 µM, 100% = cells with rucaparib alone
[31] = at 0.00488 µM, OCI-P5x cells, without rucaparib
[32] = at 0.0195 µM, OCI-C5x cells, with rucaparib 10 µM, 100% = cells with rucaparib alone
[33] = at 0.0195 µM, OCI-C5x cells, without rucaparib
[34] = at 0.0195 µM, OCI-P5x cells, with rucaparib 20 µM, 100% = cells with rucaparib alone
[35] = at 0.0195 µM, OCI-P5x cells, without rucaparib
[36] = at 0.0781 µM, OCI-C5x cells, with rucaparib 10 µM, 100% = cells with rucaparib alone
[37] = at 0.0781 µM, OCI-C5x cells, without rucaparib
[38] = at 0.0781 µM, OCI-P5x cells, with rucaparib 20 µM, 100% = cells with rucaparib alone
[39] = at 0.0781 µM, OCI-P5x cells, without rucaparib
[40] = at 0.313 µM, OCI-C5x cells, with rucaparib 10 µM, 100% = cells with rucaparib alone
[41] = at 0.313 µM, OCI-C5x cells, without rucaparib
[42] = at 0.313 µM, OCI-P5x cells, with rucaparib 20 µM, 100% = cells with rucaparib alone
[43] = at 0.313 µM, OCI-P5x cells, without rucaparib
[44] = at 1.25 µM, OCI-C5x cells, with rucaparib 10 µM, 100% = cells with rucaparib alone
[45] = at 1.25 µM, OCI-C5x cells, without rucaparib
[46] = at 1.25 µM, OCI-P5x cells, with rucaparib 20 µM, 100% = cells with rucaparib alone
[47] = at 1.25 µM, OCI-P5x cells, without rucaparib
[48] = at 5 µM, OCI-C5x cells, with rucaparib 10 µM, 100% = cells with rucaparib alone
[49] = at 5 µM, OCI-C5x cells, without rucaparib
[50] = at 5 µM, OCI-P5x cells, with rucaparib 20 µM, 100% = cells with rucaparib alone
[51] = at 5 µM, OCI-P5x cells, without rucaparib

Nc1ccc(C(=O)Nc2cccc(-c3nc(N4CCOCC4)c4oc5ncccc5c4n3)c2)cn1
-0.394: SSMD [10]
active: AC50 [1] 4.68 µM | AC50 [2] 18.7 µM | AC50 [3] 16.6 µM | AC50 [4] 16.6 µM | AC50 [5] 8.33 µM | AC50 [6] 2.09 µM | AC50 [7] 11.8 µM | AC50 [8] 8.33 µM | z-score [11, 18] 3.1 | viability [12, 22] 83.5% | viability [12, 23] 86.3% | viability [12, 26] 68.8% | viability [12, 27] 85.2% | viability [12, 30] 71.1% | viability [12, 31] 81% | viability [12, 34] 56.8% | viability [12, 35] 74.2% | viability [12, 50] 80% | viability [12, 51] 78.9%
-2.85: z-score [11, 19]
6980: cell count [10]
0.903: fold change [9, 15]
2410: cell count [9, 16]
2370: cell count [9, 17]
inactive: fold change [9, 14] 1.02 | plate-normalised HSF1 focus index [10] 0.989 | viability [12, 20] 106% | viability [12, 21] 111% | viability [12, 24] 106% | viability [12, 25] 107% | viability [12, 28] 105% | viability [12, 29] 108% | viability [12, 32] 115% | viability [12, 33] 112% | viability [12, 36] 122% | viability [12, 37] 117% | viability [12, 38] 114% | viability [12, 39] 117% | viability [12, 40] 147% | viability [12, 41] 131% | viability [12, 42] 109% | viability [12, 43] 119% | viability [12, 44] 150% | viability [12, 45] 151% | viability [12, 46] 111% | viability [12, 47] 107% | viability [12, 48] 178% | viability [12, 49] 138%

O=C1c2ccccc2-[n+]2ccc3c([nH]c4ccccc43)c21
active: AC50 [1] 2.35 µM | AC50 [2] 2.64 µM | AC50 [3] 0.743 µM | AC50 [4] 2.09 µM | AC50 [5] 2.35 µM | AC50 [6] 2.63 µM | AC50 [7] 1.66 µM | AC50 [8] 2.35 µM

Oc1cccc(-c2nc(N3CCOCC3)c3oc4ncccc4c3n2)c1
inactive: fold change [9, 14] 1.06 and 0.903 | plate-normalised HSF1 focus index [10] 0.749 | viability [12, 20] 109% | viability [12, 21] 110% | viability [12, 22] 120% | viability [12, 23] 103% | viability [12, 24] 109% | viability [12, 25] 104% | viability [12, 26] 117% | viability [12, 30] 106% | viability [12, 31] 103% | viability [12, 34] 113% | viability [12, 35] 100% | viability [12, 36] 103% | viability [12, 37] 107% | viability [12, 40] 123% | viability [12, 41] 114%
active: AC50 [1] 0.525 µM | AC50 [2] 1.21 µM | AC50 [3] 0.215 µM | AC50 [4] 0.0429 µM | AC50 [5] 0.332 µM | AC50 [6] 0.186 µM | AC50 [7] 3.82 µM | AC50 [8] 5.25 µM | z-score [11, 18] 2.46 | viability [12, 27] 98.5% | viability [12, 28] 75.7% | viability [12, 29] 93.3% | viability [12, 32] 79.3% | viability [12, 33] 72.3% | viability [12, 38] 97.5% | viability [12, 39] 96.9% | viability [12, 42] 73.1% | viability [12, 43] 95.8% | viability [12, 44] 78.6% | viability [12, 45] 86.7% | viability [12, 46] 45.8% | viability [12, 47] 65.7% | viability [12, 48] 60.3% | viability [12, 49] 69.5% | viability [12, 50] 40.3% | viability [12, 51] 48.6%
2190 and 1580: cell count [9, 17]
2320 and 1430: cell count [9, 16]
7310: cell count [10]
0.551 and 1.05: fold change [9, 15]
-4.03: SSMD [10]
-0.00105: z-score [11, 19]

COC(=O)N1CCN(Cc2cccc(NC(=O)Nc3ccc(C)nc3)c2F)CC1
1.41: fold change [9, 15]
0.371: z-score [11, 19]
inactive: outcome [1] | outcome [2] | outcome [3] | outcome [4] | outcome [5] | outcome [6] | outcome [7] | outcome [8] | fold change [9, 14] 0.947 | z-score [11, 18] -0.446
9680: cell count [9, 17]
9170: cell count [9, 16]

CNC(=O)c1ccccc1Nc1nc(Nc2ccc(N3CCOCC3)cc2OC)ncc1Cl
active: AC50 [1] 0.59 µM | AC50 [2] 5.9 µM | AC50 [3] 1.48 µM | AC50 [4] 2.96 µM | AC50 [5] 0.235 µM | AC50 [6] 0.186 µM | AC50 [8] 0.661 µM | IC50 [13] 1.05 µM
1560: cell count [9, 16]
0.999: fold change [9, 15]
inactive: fold change [9, 14] 0.899 | z-score [11, 18] 0.492
1730: cell count [9, 17]
-1.89: z-score [11, 19]

CC(C)(C)c1[nH]cnc1/C=c1\[nH]c(=O)/c(=C/c2ccccc2)[nH]c1=O
2.69: SSMD [10]
7220: cell count [10]
active: AC50 [1] 0.0372 µM | AC50 [2] 42.9 µM | AC50 [3] 0.34 µM | AC50 [4] 42.9 µM | AC50 [5] 0.166 µM | AC50 [6] 0.0468 µM | AC50 [8] 0.0525 µM
inactive: plate-normalised HSF1 focus index [10] 1.17
